From PubChem
Integrin act MD – activators of alpha7 integrin expression for muscular dystrophy; alpha7betagal myoblasts, beta-gal FDG fluorescence, 48 h; Potency, µM (series often up to 38.3 µM), without a hit: top-dose activation, actives largely listed as activators; 350,000 tested, 0.064% active; AID 624291;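 also: potency is read from the fitted curve at half-maximal effect; 100% = response of the positive control SU9516; nearly all actives have a fitted effect of over 60% in size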
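alpha7betagal+/- myoblasts (passage 13, 250/well) treated 48 h at 37C with compounds at 1:260 dilution of DMSO stock. Lysed, then beta-galactosidase activity read as FDG fluorescence (ex 480/em 540) after 30 min, with pre-read for autofluorescence.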
Nrf2 activator – activates Nrf2 signaling. AREc32 ARE-luciferase reporter (MCF7-derived line), luminescence, 24 h. 410,000 tested, 0.31% active. Potency, µM (top dose mostly 46.1 µM), without a hit: at the top dose activation, actives largely listed as activators; also: potency is read from the fitted curve at half-maximal effect; % of control where 0% means no effect; nearly all actives have a fitted effect of over 65% in size
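Nrf2 activation is followed as ARE-luciferase induction in the AREc32 line after one day of compound treatment; luminescence is read with Steady-Glo.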
uPA generation – inhibitors of cell surface uPA generation; 330,000 tested, 0.31% active; Potency, µM (titrated, usually from 38.3 µM), without a hit: top-dose activity change, negative = inhibition, most hits filed as inhibitors; cell surface uPA generation assay, qHTS; active = well fitted inhibition curve with a large enough effect; inconclusive = small, poorly fitted or top-dose-only effect; inactive = no such curve, though single readings can be large or run the other way; tested in mouse RAW 264.7 cells; also: potency is read from the fitted curve at half-maximal effect; % is scaled to controls: 0 for no effect and ±100 for the full control effect; nearly all actives have a fitted effect of over 55% in size
IL-2 act – IL-2 activation. IL-2 activation reporter assay, cell-based qHTS; stimulated with anti-CD3/CD4/CD28 beads; in transgenic mouse T cells. activation, % (series mostly up to about 46 µM). 360,000 tested, 0.065% active; in the data active = activation above about 50%; inconclusive = mostly about 30% to 49%; also: 0% is about no effect
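First, unstimulated transgenic mouse T cells were exposed to compound for 60 min. Next, anti-CD3/anti-CD4-coated beads with anti-CD28 were added. Finally, after 18 h at 37 degrees C, EGFP and DsRed were imaged.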
ALOX12 inh – ALOX12 (human) lipoxygenase inhibition. 580,000 tested, 1.1% active. P18054. purified 12hLO, xylenol orange hydroperoxide absorbance. Potency, µM (highest dose often 108 µM), inactives show at the top dose activity change, negative = inhibition, actives largely listed as inhibitors; also: potency is read from the fitted curve at half-maximal effect; % is scaled to controls: 0 for no effect and ±100 for the full control effect
Target sequence (P18054 whole entry, looked up): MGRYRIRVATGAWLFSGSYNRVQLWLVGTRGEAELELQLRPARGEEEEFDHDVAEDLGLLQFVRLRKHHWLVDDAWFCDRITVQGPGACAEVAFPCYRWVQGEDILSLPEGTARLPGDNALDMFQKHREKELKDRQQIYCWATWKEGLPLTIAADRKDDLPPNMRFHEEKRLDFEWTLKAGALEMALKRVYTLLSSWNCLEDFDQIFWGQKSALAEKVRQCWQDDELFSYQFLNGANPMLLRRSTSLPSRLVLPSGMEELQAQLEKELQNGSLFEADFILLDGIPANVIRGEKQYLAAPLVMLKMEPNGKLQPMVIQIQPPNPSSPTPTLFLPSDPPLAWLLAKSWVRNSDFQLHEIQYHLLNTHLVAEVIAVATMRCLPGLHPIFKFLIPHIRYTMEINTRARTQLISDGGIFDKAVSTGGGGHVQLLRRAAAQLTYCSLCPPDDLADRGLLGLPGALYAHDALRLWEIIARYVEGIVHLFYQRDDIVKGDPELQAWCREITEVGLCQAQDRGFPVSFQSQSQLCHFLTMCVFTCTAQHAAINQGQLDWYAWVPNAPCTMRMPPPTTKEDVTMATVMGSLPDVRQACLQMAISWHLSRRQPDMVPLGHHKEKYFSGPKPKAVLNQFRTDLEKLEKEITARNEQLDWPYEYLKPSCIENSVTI
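Purified human 12hLO (150 nM final) in 25 mM Hepes, 0.01% Triton X-100, pH 7.0 was preincubated 15 min at room temperature with compound. Then 40 uM arachidonic acid was added, 30 min. Hydroperoxide was read by Fe-XO absorbance ratio 573/405 nm.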
An asterisk follows results filed as active; ! = not confirmed by another sample; [ ] = remark or other dose. Sampled rows, rich in hits. Any-hit rate of the full collection: about 1.5%. Unless noted, calls follow the shape of the dose curve; as a rule, active = well fitted curve in the direction sought with a large enough effect; inconclusive = small, poorly fitted or top-dose-only effect, or another doubt; inactive = no such curve, though single readings can be large; an effect the other way counts as inactive or inconclusive.

Clc1ccc(N/N=C/c2cccc3ccccc23)cc1Cl was read as ALOX12 inh 5µM*.
Screening Oc1ccc(-n2nnnc2SCc2ncc(-c3ccc(Cl)cc3)o2)cc1 returned ALOX12 inh 32µM*.
For Clc1ccc(CNC2CCCC2)c(Cl)c1 the results were Integrin act MD -3%, Nrf2 activator 0%, uPA generation 1%, IL-2 act 2 and ALOX12 inh -1%.
`COc1ccc(Cl)cc1-c1n[nH]c(=S)n1C1CCCCC1` gave Integrin act MD -9%, Nrf2 activator 0%, uPA generation 1%, IL-2 act -1 and ALOX12 inh 40µM*.
COc1cc(NS(=O)(=O)c2ccc(NC(=S)NC(=O)/C=C/c3ccc(F)cc3)cc2)ncn1 was read as Integrin act MD 13%, Nrf2 activator -1%, uPA generation 12%, IL-2 act 3 and ALOX12 inh -11%.
CCCNCc1ccc(-c2ccc(F)cc2)o1 was read as ALOX12 inh -2%.
CCc1nc2ccccc2n1CCCCOc1cccc(C)c1 was read as Nrf2 activator 4% and ALOX12 inh 40µM*.
For COc1ccc(-n2ncc3c2ncn2nc(Cc4ccccc4)nc32)cc1 the results were Nrf2 activator 4% and ALOX12 inh 0%.
CSc1cccc(NC(=O)N[C@H]2CCN(C(=O)CC(C)(C)C)[C@@H]2C(=O)N[C@H](Cc2ccccc2)C(N)=O)c1 was read as ALOX12 inh -2%.
Screening CCOC(=O)c1oc2ccc(CC#N)cc2c1C returned ALOX12 inh -6%.
`C/C(=N\NC(=S)NCCc1ccccc1)c1ccc(Cl)cc1` gave Integrin act MD -5%, Nrf2 activator 0%[9.22 µM], uPA generation 0%, IL-2 act -1 and ALOX12 inh 35µM*.
For O=C(Nc1cccc(S(=O)(=O)N2CCCC2)c1)c1nn(-c2ccccc2)c(=O)c2ccccc12 the results were ALOX12 inh -20%.
For C#CCn1c(=NC(=O)c2ccco2)sc2cccc(Cl)c21 the results were Integrin act MD -10%, Nrf2 activator 4µM*, uPA generation 1%, IL-2 act -3 and ALOX12 inh 11%.
`CCCC(=O)N1Cc2ccccc2CC2(CCCN(Cc3ccncc3)C2)C1` (configuration not stated) gave ALOX12 inh 14%[6.33 µM].
For Cc1ccc(N(C)S(=O)(=O)c2ccc(-c3cc(C)no3)s2)cc1 the results were Integrin act MD -30%, Nrf2 activator -1%, uPA generation 2.2µM*, IL-2 act -1 and ALOX12 inh -1%.
`COCCN1CCCC1c1nc(C2CN(C(=O)NCc3ccco3)C2)no1` (configuration not stated) gave ALOX12 inh 55%.
`O=C1c2ccccc2S(=O)(=O)N1Cc1nc(-c2cccc(Br)c2)cs1` gave ALOX12 inh -43%.
For CN1CCN(c2ccnc(-c3ccoc3)n2)CC1 the results were ALOX12 inh 22µM*.
For COc1ccccc1/C=N\Nc1ccccc1[N+](=O)[O-] the results were Integrin act MD -15%, Nrf2 activator inconclusive, uPA generation -1%, IL-2 act 0 and ALOX12 inh 43%.
For CCCCc1nc2sc3c(NCCN(C)C)ncnc3c2c2c1COC(C)(C)C2 the results were ALOX12 inh -22%.
Screening O=C(CC(Nc1ccc(Br)cc1)C(=O)O)c1ccccc1 (configuration not stated) returned ALOX12 inh 5%.
CC(=O)Nc1ccc(C(=O)COC(=O)c2nc3nc(C)cc(C)n3n2)cc1 was read as Integrin act MD inconclusive, Nrf2 activator -1%, uPA generation 6%, IL-2 act 1 and ALOX12 inh 40µM*.
CCOCCCNC(=O)C(NC(=O)c1cccc(C)c1)C(C)C (configuration not stated) was read as ALOX12 inh -4%.
Screening O=S(=O)(/N=C(/NC(=S)Nc1ccccc1)c1ccccc1)c1ccc(Cl)cc1 returned Integrin act MD 0%, Nrf2 activator 3%, uPA generation -5%, IL-2 act -1 and ALOX12 inh 40µM*.
Screening COCCNC(=S)NC(=O)c1ccc(C(C)(C)C)cc1 returned Integrin act MD 8%, Nrf2 activator 6%, uPA generation -17%, IL-2 act 1 and ALOX12 inh 13µM*.
C#CCN(Cc1ccc(F)cc1)C(=O)C1CCCN(c2ncccn2)C1 (configuration not stated) was read as ALOX12 inh -25%.
For COc1ccc(C2CC(=O)N3CN(C4CCCCC4)CSC3=C2C#N)c(OC)c1 (configuration not stated) the results were Nrf2 activator 0% and ALOX12 inh 40µM*.
`O=C(CCn1ccn2nc3c(c2c1=O)CCCC3)Nc1ccc(F)c(F)c1` gave ALOX12 inh 6%.
COc1cc(F)ccc1-c1cc(C(=O)NCc2cccnc2)c2c(c1)N(C)CCO2 was read as ALOX12 inh 46%[176 µM].
`COC(=O)C1=C(C)N(Cc2ccccc2)C(=S)NC1c1ccc(-c2ccccc2)cc1` (configuration not stated) gave ALOX12 inh 22µM*.
For COCCSc1ccccc1C(=O)Nc1nnc(C)s1 the results were Integrin act MD 4%, Nrf2 activator 1%, uPA generation 0%, IL-2 act 3 and ALOX12 inh 11µM*.
Cc1nc2cc(NC(=O)COc3ccc(F)cc3Cl)ccc2o1 was read as ALOX12 inh 11%.
O=c1c(N2CCc3ccccc3C2)csc2ccc(Br)cc12 was read as Nrf2 activator 6% and ALOX12 inh 40µM*.
Screening COc1ccc(Cl)cc1NC(=S)NC(=O)c1ccco1 returned Integrin act MD -26%, Nrf2 activator 10µM*, uPA generation -8%, IL-2 act 0 and ALOX12 inh -10%.
For COc1ccc(/C=C2/SC(=S)N(CCCC(=O)Nc3ccc(O)cc3)C2=O)cc1OC the results were Integrin act MD -69%, Nrf2 activator 8%, uPA generation inconclusive, IL-2 act 85* and ALOX12 inh 0%.
CCOc1ccc(C(C)NC(=S)NC2CCCCC2)cc1OCC (configuration not stated) was read as Integrin act MD 9%, Nrf2 activator 0%, uPA generation 0%, IL-2 act 1 and ALOX12 inh inconclusive.
For Cc1ccc(C(NC(=O)CN2C(=O)NC3(CCCC3)C2=O)c2ccccc2)cc1 (configuration not stated) the results were Integrin act MD inconclusive, Nrf2 activator 1%, uPA generation 2%, IL-2 act 1 and ALOX12 inh 398%.
